Targets with a hit are over-represented here; the source holds about 7,900 in all. About 0.6% of all pairs of compound and target were hits.
Columns and labels:
Assay in all cases: log2 fold change, soluble protein after heating vs DMSO (PISA); higher = thermal stabilisation; K562 cells, 10 uM, 30 min; active = over 0.2 and 3.5 SD of the protein, either way, in both replicates (recomputed)
erlotinib = compound: C#Cc1cccc(Nc2ncnc3cc(OCCOC)c(OCCOC)cc23)c1 [erlotinib]
How it was run: (§1)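 K562 cells at 2×10^6 cells/mL were exposed to 10 μM compound for 30 min, then aliquots were heated for 3 min across 48°C-58°C, pooled, and extracted in PBS containing 0.5% NP-40 at 4°C. The supernatant after 21,000xg for 90 min was taken as soluble protein and measured by TMTpro 16plex LC-MS/MS with channel sums equalised. Thermal stability is reported relative to control samples, with values from duplicates. Fold changes are given on a log2 scale.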

[1] = compound: C/C(=N\NC(=O)C1=CC(=CC=C1)S(=O)(=O)N2CCOCC2)/C3=C(C=CC(=C3)Cl)O
How it was run: as §1

[2] = compound: C1=CC(=C(C=C1Cl)C2=NC3=NC=CN=C3C(=N2)NC4=CC=NC=C4)F
How it was run: as §1

[3] = compound: C1=CC(=CC=C1C2=NC3=C(N2)C=C(C=C3)C(=O)N)OC4=CC=C(C=C4)Cl
How it was run: as §1

[4] = compound: C1=CC2=C(C=CC(=C2)/C=C\3/C(=O)NC(=NCC4=CC=CS4)S3)N=C1
How it was run: as §1

[5] = compound: C1=CC2=NC=CN=C2C=C1/C=C/3\C(=O)NC(=O)S3
How it was run: as §1

[6] = compound: C1=CC=C2C(=C1)C3=NNC4=CC=CC(=C43)C2=O
How it was run: as §1

[7] = compound: C1CCN(C1)C(=O)NC2=CC=CC(=C2)NC3=NC=C(C(=N3)NCCC4=CN=CN4)Br
How it was run: as §1

[8] = compound: C1CN(CCC1(CC2=CC=C(C=C2)Cl)N)C3=NC=NC4=C3C=CN4
How it was run: as §1

IRAK-1-4 Inhibitor I = compound: C1COCCN1CCN2C3=CC=CC=C3N=C2NC(=O)C4=CC(=CC=C4)[N+](=O)[O-] [IRAK-1-4 Inhibitor I]
How it was run: as §1

ibrutinib = compound: C=CC(=O)N1CCC[C@@H](n2nc(-c3ccc(Oc4ccccc4)cc3)c3c(N)ncnc32)C1 [ibrutinib]
How it was run: as §1

[9] = compound: CC(=O)c1cnc2ccc(-c3cc(Cl)c(O)c(Cl)c3)nc2c1N[C@H]1CC[C@H](CN(C)C)CC1
How it was run: as §1

[10] = compound: CC(C)(O)CC(=O)NCCn1ccc2ncnc(Nc3ccc(Oc4cccc(C(F)(F)F)c4)c(Cl)c3)c21
How it was run: as §1

[11] = compound: CC(C)C1=C2N=C(C=C(N2N=C1)NCC3=CC=CC=C3)NCCCCCCN
How it was run: as §1

pinometostat = compound: CC(C)N(C[C@H]1O[C@@H](n2cnc3c(N)ncnc32)[C@H](O)[C@@H]1O)[C@H]1C[C@@H](CCc2nc3cc(C(C)(C)C)ccc3[nH]2)C1 [pinometostat]
How it was run: as §1

[12] = compound: CC1=C(C(CC(=O)N1)C2=CC=C(C=C2)C(F)(F)F)C(=O)NC3=C(C=C4C(=C3)C=NN4)F
How it was run: as §1

[13] = compound: CC1=C(C2=C(C=C1)C(=O)C3=CC=CC=C3N2CCCN)C
How it was run: as §1

[14] = compound: C1=CC=C(C=C1)C2=NC(=C(N2)C3=CC=NC=C3)C4=CC(=C(C=C4)Cl)O
How it was run: as §1

ralimetinib = compound: CC(C)(C)Cn1c(N)nc2ccc(-c3[nH]c(C(C)(C)C)nc3-c3ccc(F)cc3)nc21 [ralimetinib]
How it was run: as §1

[15] = compound: CC(C)C[C@@H](C=O)NC(=O)[C@H](CC(C)C)NC(=O)[C@H](CC(C)C)NC(=O)OCc1ccccc1
How it was run: as §1

Measured: log2 fold change

FRA10AC1 isoform 3 (UniProt Q70Z53)
Sequence of UniProt Q70Z53 (Q70Z53 whole entry, looked up): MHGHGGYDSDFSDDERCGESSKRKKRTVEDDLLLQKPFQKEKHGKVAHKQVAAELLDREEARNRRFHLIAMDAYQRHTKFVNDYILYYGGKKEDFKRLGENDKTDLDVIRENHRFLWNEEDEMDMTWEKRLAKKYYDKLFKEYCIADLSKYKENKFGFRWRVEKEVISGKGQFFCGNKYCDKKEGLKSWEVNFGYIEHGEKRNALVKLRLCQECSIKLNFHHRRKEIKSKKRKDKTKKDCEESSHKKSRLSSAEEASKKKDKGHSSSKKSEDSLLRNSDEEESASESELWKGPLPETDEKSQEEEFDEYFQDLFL
inactive: erlotinib -0.02 | [1] 0.053 | [2] -0.059 | [3] -0.12 | [4] -0.305 | [5] 0.033 | [6] -0.154 | [7] -0.067 | [8] 0.126 | IRAK-1-4 Inhibitor I 0.005 | ibrutinib -0.014 | [9] 0.024 | [10] -0.024 | [11] 0.169 | pinometostat 0.001 | [12] -0.03 | [13] -0.201

HNRNPK isoform 3 (UniProt P61978)
inactive: erlotinib 0.101 | [2] -0.102 | [3] -0.032 | [5] 0.06 | [14] -0.024 | [7] -0.027 | [8] -0.052 | IRAK-1-4 Inhibitor I -0.011 | ibrutinib -0.001 | ralimetinib 0.03 | [10] 0.087 | [11] 0.075 | [15] 0.041 | pinometostat -0.021 | [12] -0.039 | [13] 0.21

FAT1 (UniProt Q14517)
Sequence of UniProt Q14517 (Q14517 whole entry, looked up): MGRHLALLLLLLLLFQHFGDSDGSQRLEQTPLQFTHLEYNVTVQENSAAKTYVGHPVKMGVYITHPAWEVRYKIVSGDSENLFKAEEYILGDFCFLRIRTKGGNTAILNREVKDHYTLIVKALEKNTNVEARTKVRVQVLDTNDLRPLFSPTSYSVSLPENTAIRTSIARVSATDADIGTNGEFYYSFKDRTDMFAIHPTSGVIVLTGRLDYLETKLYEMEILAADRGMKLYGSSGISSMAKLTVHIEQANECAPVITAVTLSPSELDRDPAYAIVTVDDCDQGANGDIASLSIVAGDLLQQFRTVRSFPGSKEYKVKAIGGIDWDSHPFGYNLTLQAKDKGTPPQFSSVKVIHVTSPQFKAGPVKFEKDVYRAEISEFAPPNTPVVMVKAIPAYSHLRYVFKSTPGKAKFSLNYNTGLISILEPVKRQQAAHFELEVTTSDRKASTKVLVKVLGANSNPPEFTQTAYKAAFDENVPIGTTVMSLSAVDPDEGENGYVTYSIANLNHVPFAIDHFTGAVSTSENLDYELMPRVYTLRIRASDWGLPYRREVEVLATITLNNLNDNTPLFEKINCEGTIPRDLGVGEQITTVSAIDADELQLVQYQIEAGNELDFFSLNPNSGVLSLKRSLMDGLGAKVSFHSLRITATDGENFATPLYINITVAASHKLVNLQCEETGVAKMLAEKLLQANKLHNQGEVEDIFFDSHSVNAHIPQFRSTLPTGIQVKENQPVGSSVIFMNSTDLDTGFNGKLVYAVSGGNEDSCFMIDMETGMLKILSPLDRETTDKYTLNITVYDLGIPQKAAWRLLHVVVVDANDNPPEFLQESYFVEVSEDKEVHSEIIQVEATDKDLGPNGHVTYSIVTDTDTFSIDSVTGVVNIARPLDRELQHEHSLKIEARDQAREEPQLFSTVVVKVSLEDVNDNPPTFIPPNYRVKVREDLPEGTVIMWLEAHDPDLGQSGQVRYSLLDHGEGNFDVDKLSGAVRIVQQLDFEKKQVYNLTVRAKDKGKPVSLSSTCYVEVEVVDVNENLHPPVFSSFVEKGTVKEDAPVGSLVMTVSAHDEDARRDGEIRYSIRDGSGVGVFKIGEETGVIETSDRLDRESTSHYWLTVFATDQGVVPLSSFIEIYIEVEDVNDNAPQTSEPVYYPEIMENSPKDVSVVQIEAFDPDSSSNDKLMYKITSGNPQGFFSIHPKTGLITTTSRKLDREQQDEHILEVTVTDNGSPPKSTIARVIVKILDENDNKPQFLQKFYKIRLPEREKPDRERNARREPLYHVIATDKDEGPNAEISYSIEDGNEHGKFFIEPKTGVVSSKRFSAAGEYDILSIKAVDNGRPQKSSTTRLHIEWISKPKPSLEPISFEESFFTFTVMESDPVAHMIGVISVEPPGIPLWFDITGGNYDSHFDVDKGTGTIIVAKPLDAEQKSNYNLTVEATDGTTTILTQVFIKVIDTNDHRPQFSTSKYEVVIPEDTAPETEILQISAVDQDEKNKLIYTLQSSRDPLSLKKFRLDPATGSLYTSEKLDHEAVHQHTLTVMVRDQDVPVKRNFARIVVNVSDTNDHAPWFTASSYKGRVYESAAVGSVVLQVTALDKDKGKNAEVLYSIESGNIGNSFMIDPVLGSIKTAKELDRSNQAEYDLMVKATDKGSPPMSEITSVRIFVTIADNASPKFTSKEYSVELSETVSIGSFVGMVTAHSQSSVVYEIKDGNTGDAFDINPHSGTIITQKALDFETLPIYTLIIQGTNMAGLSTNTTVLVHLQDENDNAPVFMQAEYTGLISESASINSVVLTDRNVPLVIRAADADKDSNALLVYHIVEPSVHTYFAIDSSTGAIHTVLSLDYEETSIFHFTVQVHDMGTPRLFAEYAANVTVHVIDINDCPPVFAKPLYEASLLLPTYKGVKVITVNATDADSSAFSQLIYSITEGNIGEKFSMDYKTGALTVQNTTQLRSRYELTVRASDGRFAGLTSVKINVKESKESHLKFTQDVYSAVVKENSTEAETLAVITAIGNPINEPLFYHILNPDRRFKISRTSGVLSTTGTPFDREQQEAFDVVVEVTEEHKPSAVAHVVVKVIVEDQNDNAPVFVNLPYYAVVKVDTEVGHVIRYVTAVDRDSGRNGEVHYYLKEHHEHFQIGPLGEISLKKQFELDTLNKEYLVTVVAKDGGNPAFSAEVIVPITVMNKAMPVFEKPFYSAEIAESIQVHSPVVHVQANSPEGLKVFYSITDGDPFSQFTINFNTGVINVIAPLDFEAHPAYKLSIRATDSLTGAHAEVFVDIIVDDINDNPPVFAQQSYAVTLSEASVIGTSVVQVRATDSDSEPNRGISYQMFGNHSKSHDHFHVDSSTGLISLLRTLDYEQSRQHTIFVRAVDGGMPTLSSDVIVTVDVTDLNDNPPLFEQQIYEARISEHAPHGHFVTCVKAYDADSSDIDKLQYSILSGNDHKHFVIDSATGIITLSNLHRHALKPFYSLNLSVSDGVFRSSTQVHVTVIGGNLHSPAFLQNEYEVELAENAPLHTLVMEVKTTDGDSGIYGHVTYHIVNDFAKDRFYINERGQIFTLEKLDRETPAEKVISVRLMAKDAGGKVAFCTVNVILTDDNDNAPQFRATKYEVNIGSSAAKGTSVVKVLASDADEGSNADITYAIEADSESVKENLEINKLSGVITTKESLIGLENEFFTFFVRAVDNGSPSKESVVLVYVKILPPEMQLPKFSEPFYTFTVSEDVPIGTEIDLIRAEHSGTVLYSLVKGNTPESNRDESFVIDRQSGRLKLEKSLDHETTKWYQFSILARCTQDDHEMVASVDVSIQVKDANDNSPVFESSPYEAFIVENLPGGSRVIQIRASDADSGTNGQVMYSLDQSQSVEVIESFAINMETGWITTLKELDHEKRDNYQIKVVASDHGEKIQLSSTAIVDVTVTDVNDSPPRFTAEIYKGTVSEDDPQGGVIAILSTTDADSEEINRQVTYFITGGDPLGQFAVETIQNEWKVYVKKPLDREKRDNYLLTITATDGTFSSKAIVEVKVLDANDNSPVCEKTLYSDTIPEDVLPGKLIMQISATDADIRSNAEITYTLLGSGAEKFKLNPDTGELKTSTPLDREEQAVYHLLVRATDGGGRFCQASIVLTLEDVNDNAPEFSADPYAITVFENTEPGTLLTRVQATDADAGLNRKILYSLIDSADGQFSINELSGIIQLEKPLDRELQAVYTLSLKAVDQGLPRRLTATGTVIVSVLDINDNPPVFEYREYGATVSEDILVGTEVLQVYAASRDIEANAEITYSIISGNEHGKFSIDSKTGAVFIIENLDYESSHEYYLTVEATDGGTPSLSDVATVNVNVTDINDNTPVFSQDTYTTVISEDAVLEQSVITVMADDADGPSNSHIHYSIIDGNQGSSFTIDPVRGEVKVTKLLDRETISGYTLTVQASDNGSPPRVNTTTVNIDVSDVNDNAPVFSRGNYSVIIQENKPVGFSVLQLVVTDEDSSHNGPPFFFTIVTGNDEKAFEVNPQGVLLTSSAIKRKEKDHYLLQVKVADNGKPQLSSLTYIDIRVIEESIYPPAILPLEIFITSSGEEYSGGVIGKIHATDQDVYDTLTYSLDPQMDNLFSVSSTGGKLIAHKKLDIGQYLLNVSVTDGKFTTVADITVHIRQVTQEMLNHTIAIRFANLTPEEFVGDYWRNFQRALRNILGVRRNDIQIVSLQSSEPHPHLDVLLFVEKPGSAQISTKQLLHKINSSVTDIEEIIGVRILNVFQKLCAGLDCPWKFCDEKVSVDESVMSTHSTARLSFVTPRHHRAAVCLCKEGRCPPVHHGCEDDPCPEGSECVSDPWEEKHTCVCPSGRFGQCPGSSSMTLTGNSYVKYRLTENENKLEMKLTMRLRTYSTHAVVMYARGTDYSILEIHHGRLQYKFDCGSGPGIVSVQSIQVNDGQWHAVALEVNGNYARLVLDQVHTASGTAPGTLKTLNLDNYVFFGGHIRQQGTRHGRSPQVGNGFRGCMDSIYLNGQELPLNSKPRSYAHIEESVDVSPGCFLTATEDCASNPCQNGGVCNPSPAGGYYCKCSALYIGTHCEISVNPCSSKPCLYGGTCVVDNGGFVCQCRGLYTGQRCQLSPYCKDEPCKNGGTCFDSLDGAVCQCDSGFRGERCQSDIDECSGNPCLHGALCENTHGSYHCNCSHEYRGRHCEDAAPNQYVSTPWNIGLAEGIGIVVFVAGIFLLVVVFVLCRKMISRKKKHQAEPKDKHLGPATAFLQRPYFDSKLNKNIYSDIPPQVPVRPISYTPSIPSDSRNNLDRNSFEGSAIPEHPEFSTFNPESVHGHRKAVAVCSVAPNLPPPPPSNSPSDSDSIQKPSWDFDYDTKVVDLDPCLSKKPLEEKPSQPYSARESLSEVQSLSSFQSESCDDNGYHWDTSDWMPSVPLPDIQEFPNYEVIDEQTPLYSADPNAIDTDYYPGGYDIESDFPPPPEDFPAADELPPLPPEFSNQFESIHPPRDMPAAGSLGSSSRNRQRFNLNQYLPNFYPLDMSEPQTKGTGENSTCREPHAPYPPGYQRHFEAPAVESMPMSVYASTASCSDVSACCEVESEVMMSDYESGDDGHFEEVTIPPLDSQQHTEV
inactive: erlotinib -0.06 | [2] -0.062 | [3] 0.161 | [5] -0.08 | [14] 0.045 | [7] -0.123 | [8] 0.066 | IRAK-1-4 Inhibitor I 0.028 | ibrutinib 0.151 | [10] 0.01 | [11] 0.162 | [15] 0.683 | pinometostat -0.095 | [12] 0.019 | [13] 0.091
active: ralimetinib -0.448

FOXO3 (UniProt O43524)
inactive: erlotinib 0.026 | [1] -0.007 | [2] -0.025 | [3] -0.079 | [4] 0.027 | [14] -0.035 | [6] 0.038 | [7] -0.224 | [8] -0.283 | IRAK-1-4 Inhibitor I -0.046 | [9] -0.427 | ralimetinib -0.083 | [10] 0.086 | [11] -0.091 | [15] 0.234 | pinometostat 0 | [13] 0.081

FBXO9 (UniProt Q9UK97)
inactive: erlotinib -0.017 | [3] 0.137 | [5] -0.022 | [14] 0.03 | [7] -0.098 | [8] -0.037 | IRAK-1-4 Inhibitor I -0.034 | ibrutinib -0.119 | ralimetinib 0.137 | [11] -0.101 | [15] 0.088 | pinometostat 0.038 | [12] -0.062 | [13] 0.137

HBZ, A0A494C057
inactive: erlotinib 0.141 | [3] -0.062 | [5] -0.055 | ibrutinib 0.284 | [11] -0.054 | [12] -0.145

GAB2 (UniProt Q9UQC2)
inactive: erlotinib -0.035 | [1] 0.149 | [2] -0.033 | [3] 0.231 | [4] -0.04 | [14] -0.294 | [6] -0.196 | [7] -0.29 | [8] 0.012 | IRAK-1-4 Inhibitor I -0.097 | [9] -0.573 | ralimetinib 0.059 | [10] -0.242 | [11] -0.616 | [15] 0.094 | pinometostat 0.081 | [13] 0.004

Reference: the supplement of paper PMC10849652
